A short description of assay [1]: antimalarial activity against Dd2 strain (AID 2302;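 active = growth inhibition above 50% at the single 2 µM test dose, taken to imply half-maximal potency below 2 µM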;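 note: 0% = DMSO untreated growth and 100% = chloroquine plus artemisinin killed control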). To be noted: P. falciparum Dd2 in RBCs, LDH growth readout, 72 h; at 2 µM; stronger effect = higher value.
The nature of assay [2]: HepG2 cytotoxicity, primary screen, cytotoxicity control for P. falciparum antimalarial project, cell-based, ATP luminescence (AID 2303;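 active = inhibition above 50%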;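 note: 0% = DMSO wells and 100% = digitonin-killed cells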). To be noted: HepG2 viability, 24-48 h, at 10 µM, stronger effect = higher value.
In assay [3] the target is L-lactate dehydrogenase (Plasmodium falciparum (isolate CDC / Honduras)) (UniProt Q27743). As to the kind of experiment: PfLDH activity inhibition – cell lysate, 3D7 strain, counter-screen for P. falciparum growth inhibition project (AID 2304).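 Note: 0% = vehicle and 100% = reference inhibitor.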 Conditions: P. falciparum 3D7 crude extract, LDH APAD/NBT absorbance; at 2 µM; stronger effect = higher value. A general note: Counterscreens check selectivity or assay interference.
Chain of L-lactate dehydrogenase (Plasmodium falciparum (isolate CDC / Honduras)) (Q27743 whole entry, looked up): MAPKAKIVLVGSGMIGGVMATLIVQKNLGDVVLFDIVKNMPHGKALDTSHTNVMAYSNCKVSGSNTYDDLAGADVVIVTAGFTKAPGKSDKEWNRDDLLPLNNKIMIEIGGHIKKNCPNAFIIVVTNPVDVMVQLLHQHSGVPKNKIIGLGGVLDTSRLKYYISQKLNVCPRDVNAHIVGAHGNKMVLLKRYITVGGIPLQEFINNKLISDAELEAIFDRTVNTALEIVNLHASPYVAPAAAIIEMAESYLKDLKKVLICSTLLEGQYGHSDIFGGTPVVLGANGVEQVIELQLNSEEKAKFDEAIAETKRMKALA

A short description of assay [4]: inhibition of 3D7 malaria parasite growth – strain 3D7 (AID 2306).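 Note: 0% = DMSO wells and 100% = chloroquine plus artemisinin control wells.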 To be noted: P. falciparum 3D7 erythrocytic growth, LDH absorbance, 72 h; at 2 µM; stronger effect = higher value.
Assay [5] deals with Calcium-dependent protein kinase 1 (Plasmodium falciparum (isolate 3D7)) (UniProt P62344). Briefly: PfCDPK1 kinase inhibitors, biochemical, TCAMS library (AID 1159585; cut-off not given, nearly all actives have IC50 up to about 0.98 µM;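 note: inhibitors leave more ATP so luminescence rises with inhibition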). Conditions: recombinant PfCDPK1, Kinase-Glo ATP depletion luminescence.
Chain of Calcium-dependent protein kinase 1 (Plasmodium falciparum (isolate 3D7)) (P62344 whole entry, looked up): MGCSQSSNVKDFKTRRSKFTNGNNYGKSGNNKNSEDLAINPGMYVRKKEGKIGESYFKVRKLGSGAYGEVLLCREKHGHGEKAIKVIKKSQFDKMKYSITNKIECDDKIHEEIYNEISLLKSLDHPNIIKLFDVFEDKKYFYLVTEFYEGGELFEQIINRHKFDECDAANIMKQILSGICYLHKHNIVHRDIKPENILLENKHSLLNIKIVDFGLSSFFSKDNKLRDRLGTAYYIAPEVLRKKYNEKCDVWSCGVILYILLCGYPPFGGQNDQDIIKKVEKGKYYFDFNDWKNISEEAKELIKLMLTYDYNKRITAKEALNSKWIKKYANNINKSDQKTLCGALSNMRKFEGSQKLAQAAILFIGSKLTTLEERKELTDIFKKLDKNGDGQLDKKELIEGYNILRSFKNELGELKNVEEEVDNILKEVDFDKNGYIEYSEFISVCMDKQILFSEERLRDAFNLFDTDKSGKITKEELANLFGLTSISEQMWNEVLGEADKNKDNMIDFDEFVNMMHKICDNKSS
Assay [6] concerns the target Plasmodium falciparum protein kinase 6 (PK6, PF3D7_1337100) (UniProt Q8IDW1). As to the kind of experiment: PfPK6 kinase inhibitors, biochemical, TCAMS library (AID 1159586). Conditions: recombinant PfPK6, Kinase-Glo ATP depletion luminescence. For orientation: Kinase-Glo reads ATP consumption through a luciferase reaction.
In assay [7] the target is Protein kinase 7 (PK7), Plasmodium falciparum 3D7 (PF3D7_0213400) (UniProt Q7YTF7). As to the kind of experiment: inhibition of Plasmodium PK7 catalytic activity – biochemical, TCAMS antimalarial set, Kinase-Glo luminescence (AID 1159587). Conditions: recombinant PfPK7, Kinase-Glo ATP depletion luminescence.
Chain of Protein kinase 7 (PK7), Plasmodium falciparum 3D7 (PF3D7_0213400) (Q7YTF7 1-343): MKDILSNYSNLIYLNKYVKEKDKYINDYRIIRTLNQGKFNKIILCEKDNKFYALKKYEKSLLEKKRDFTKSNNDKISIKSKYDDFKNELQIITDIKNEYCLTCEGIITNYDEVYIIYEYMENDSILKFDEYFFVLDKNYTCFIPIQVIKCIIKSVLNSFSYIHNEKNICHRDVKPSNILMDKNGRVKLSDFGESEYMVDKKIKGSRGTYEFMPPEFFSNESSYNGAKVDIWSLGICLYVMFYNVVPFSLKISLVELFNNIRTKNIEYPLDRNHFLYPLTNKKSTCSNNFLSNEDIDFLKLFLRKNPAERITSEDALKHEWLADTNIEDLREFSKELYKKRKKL
The target in assay [8] is Calcium-dependent protein kinase 4 (Plasmodium falciparum (isolate 3D7)) (UniProt Q8IBS5). Briefly: PfCDPK4 kinase inhibitors, biochemical, TCAMS library (AID 1159588; cut-off not given, nearly all actives have IC50 up to about 0.91 µM). Conditions: recombinant PfCDPK4, Kinase-Glo ATP depletion luminescence.
Chain of Calcium-dependent protein kinase 4 (Plasmodium falciparum (isolate 3D7)) (Q8IBS5 whole entry, looked up): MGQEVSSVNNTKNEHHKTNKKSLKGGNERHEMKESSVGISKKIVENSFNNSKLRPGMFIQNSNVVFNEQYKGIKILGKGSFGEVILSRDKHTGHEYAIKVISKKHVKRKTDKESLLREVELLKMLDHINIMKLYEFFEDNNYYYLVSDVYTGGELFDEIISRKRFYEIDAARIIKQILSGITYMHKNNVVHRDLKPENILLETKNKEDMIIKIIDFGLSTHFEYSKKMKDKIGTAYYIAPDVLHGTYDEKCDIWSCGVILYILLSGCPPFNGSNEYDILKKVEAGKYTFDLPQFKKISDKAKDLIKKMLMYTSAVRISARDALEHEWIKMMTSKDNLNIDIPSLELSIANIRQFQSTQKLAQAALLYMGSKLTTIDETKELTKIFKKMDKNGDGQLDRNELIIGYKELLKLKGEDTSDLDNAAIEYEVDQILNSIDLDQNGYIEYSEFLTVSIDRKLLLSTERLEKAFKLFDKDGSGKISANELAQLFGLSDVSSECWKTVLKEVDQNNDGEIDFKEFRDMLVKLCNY

Values without a mark were called inactive. For part of these data: Potency and affinity values are given separately. Active and inactive are the calls of the source. Unless noted, the rule behind the calls is not given here.

Chain of Plasmodium falciparum protein kinase 6 (PK6, PF3D7_1337100) (Q8IDW1 1-305): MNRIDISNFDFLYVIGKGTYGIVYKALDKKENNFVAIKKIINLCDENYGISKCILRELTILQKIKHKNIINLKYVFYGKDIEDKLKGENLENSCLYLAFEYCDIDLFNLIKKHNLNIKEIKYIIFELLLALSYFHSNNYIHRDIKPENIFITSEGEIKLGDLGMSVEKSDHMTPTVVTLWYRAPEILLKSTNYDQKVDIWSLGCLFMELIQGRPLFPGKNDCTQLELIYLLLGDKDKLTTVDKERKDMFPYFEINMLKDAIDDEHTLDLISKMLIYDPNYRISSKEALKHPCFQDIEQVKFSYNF

What is called inhibition is the change of the read-out against control, counted positive when it falls. For `Cc1cc(=O)c(-c2ccc(OCc3ccc(OC(F)(F)F)cc3)cc2)c(C)[nH]1`, the growth inhibition in assay [1] is 92% (active); in assay [4], 97% (active). The inhibition in assay [2] and in assay [3] was 3% throughout. Besides, the outcome in assay [5], in assay [6], in assay [7] and in assay [8] was inactive.
As for `NC1=NC2(CCCC2)N(c2ccc(Cl)cc2)C(N)=N1`, the growth inhibition in assay [1] is -1%; in assay [4] it was 97% (active). In addition, the results for the inhibition in assay [2] and in assay [3] were -8% and -6%, respectively. Also, the result in assay [5], in assay [6], in assay [7] and in assay [8] was inactive.
Regarding `Cc1c(-c2cccc(C(C)(C)NCCCN3CCCCC3)c2)cnc(N)c1C`, the growth inhibition in assay [1] is 2%; in assay [4], 95% (active). In addition, the values for the inhibition in assay [2] and in assay [3] were 5% and -1%, respectively. In addition, the result in assay [5], in assay [6], in assay [7] and in assay [8] was inactive.
For `O=C(Nc1ccc(CCNC2=NCCN2)cc1)Nc1ccc(CCNC2=NCCN2)cc1`, the growth inhibition in assay [1] was 66% (active); in assay [4], 90% (active). For the same molecule, the inhibition in assay [2] was 6%; in assay [3], 4%. Further, the outcome in assay [5], in assay [6], in assay [7] and in assay [8] was inactive.
On to `O=c1ccc2ncc(Cl)c3c2n1CC3CN1CCC(NCc2cc3c(cn2)OCCO3)CC1` (centres undefined), for which the growth inhibition in assay [1] is 29%; in assay [4] it was 96% (active). Further, the inhibition in assay [2] was 27%; in assay [3], -2%. In addition, the result in assay [5], in assay [6], in assay [7] and in assay [8] was inactive.
In the case of `Cc1nc(-c2cccc(NC(C)C(=O)Nc3cc(C(F)(F)F)ccc3N3CCOCC3)c2)cs1` (centres undefined), the growth inhibition in assay [1] is 97% (active); in assay [4], 82% (active). Further, the inhibition is 3% in assay [2] and -2% in assay [3]. Further, the result in assay [5], in assay [6], in assay [7] and in assay [8] was inactive.
As to `Nc1c2ccccc2nc2ccc(Cl)cc12`, the growth inhibition in assay [1] was 100% (active); in assay [4] it was 101% (active). In addition, the inhibition in assay [2] is 55% (active); in assay [3], 6%. Besides, the result in assay [5], in assay [6], in assay [7] and in assay [8] was inactive.
`Cc1noc(C)c1-c1ccc(C(=C2CCCCCCC2)c2ccc(O)cc2)cc1`: the growth inhibition in assay [1] is 48%; in assay [4], 83% (active). In addition, the inhibition in assay [2] was -6%; in assay [3], 1%. In addition, the outcome in assay [5], in assay [6], in assay [7] and in assay [8] was inactive.
For the molecule `COc1cc(CN2CCC(NC(=O)[C@H](Cc3ccccc3)NC(=O)Nc3ccc(Oc4ccccc4)cc3)C2)ccc1O` (some centres undefined), the growth inhibition is -2% in assay [1] and 92% (active) in assay [4]. The inhibition in assay [2] was 10%; in assay [3], 6%. Further, the result in assay [5], in assay [6], in assay [7] and in assay [8] was inactive.
Turning to `CC(C)(C)OC(=O)NCc1ccc(Nc2nnc(-c3cccc(C(=O)NCCC(c4ccccc4)c4ccccc4)c3)o2)cc1`, the growth inhibition is 89% (active) in assay [1] and 100% (active) in assay [4]. In addition, the inhibition was -4% in assay [2] and -2% in assay [3]. Further, the result in assay [5], in assay [6], in assay [7] and in assay [8] was inactive.
`Cc1cccc2[nH]c(-c3ccc(-c4cccc(CNCc5cccc(N)c5)c4)s3)nc12`: the growth inhibition is 85% (active) in assay [1] and 102% (active) in assay [4]. The values for the inhibition in assay [2] and in assay [3] were 15% and -4%, respectively. The result in assay [5], in assay [6], in assay [7] and in assay [8] was inactive.
With `O=C(NCCCN1CCN(c2cccc(Cl)c2)CC1)c1ccc(-c2nc3cc(Cl)c(Cl)cc3[nH]2)c(F)c1`, the growth inhibition is 72% (active) in assay [1] and 101% (active) in assay [4]. Besides, the inhibition in assay [2] was 3%; in assay [3] it was 2%. Besides, the result in assay [5], in assay [6], in assay [7] and in assay [8] was inactive.
As to `COc1cc(Br)ccc1N1CCN(CCCCNC(=O)c2ccc(NC(=O)c3ccc(Cl)cc3)cc2)CC1`, the growth inhibition in assay [1] is 33%; in assay [4], 96% (active). Further, the inhibition was 55% (active) in assay [2] and 1% in assay [3]. Also, the outcome in assay [5], in assay [6], in assay [7] and in assay [8] was inactive.
Take `O=C(/C=C/c1ccc(Cl)cc1)NCCCCCN1CCCC(C(=O)Nc2ccc(F)c(Cl)c2)C1` (centres undefined): the growth inhibition in assay [1] was 6%; in assay [4], 94% (active). The inhibition in assay [2] is 27%; in assay [3], 7%. In addition, the outcome in assay [5], in assay [6], in assay [7] and in assay [8] was inactive.
Consider `Nc1ccc(-c2ccc(NC(=O)Nc3ccccc3)cc2)cn1`, for which the results for the growth inhibition in assay [1] and in assay [4] were 93% (active) and 91% (active), respectively. The results for the inhibition in assay [2] and in assay [3] were -3% and -1%, respectively. Moreover, the outcome in assay [5], in assay [6], in assay [7] and in assay [8] was inactive.
With `Cc1nc(-c2ccncc2)sc1C(=O)Nc1ccc(Cl)cc1C(=O)Nc1ccc(Cl)cc1`, the growth inhibition in assay [1] was 47%; in assay [4], 98% (active). Also, the results for the inhibition in assay [2] and in assay [3] were 2% and -3%, respectively. Further, the outcome in assay [5], in assay [6], in assay [7] and in assay [8] was inactive.
Turning to `Cc1ccc(Oc2ccc(NC(=O)CNc3ccccc3N3CCCC3=O)cc2)cc1`, the growth inhibition was 97% (active) in assay [1] and 98% (active) in assay [4]. Also, the results for the inhibition in assay [2] and in assay [3] were 14% and -5%, respectively. Moreover, the outcome in assay [5], in assay [6], in assay [7] and in assay [8] was inactive.
Consider `CCc1ccc2c(c1O)CCN(C)C2Cc1ccccc1Cl` (centres undefined), for which the growth inhibition in assay [1] and in assay [4] was 99% (active) each time. Also, the inhibition in assay [2] is 13%; in assay [3] it was -3%. The outcome in assay [5], in assay [6], in assay [7] and in assay [8] was inactive.

The values above are taken from PubChem BioAssay.
